Here are results for 20 compounds from PubChem BioAssay (NCATS).

Inconclusive results are not listed. Activity calls are given as the source filed them. Calls follow the shape of the dose curve; as a rule, active = well fitted inhibition curve with a large enough effect; inconclusive = small, poorly fitted or top-dose-only effect; inactive = flat fitted curve, though single readings scatter.

Holding throughout (assay): qHTS profiling for inhibitors of Plasmodium falciparum proliferation (AID 504749); also: nearly all actives have a fitted effect of over 60% in size
Conditions in all cases: P. falciparum in erythrocytes, SYBR Green DNA, 72 h; series mostly up to 28.7 µM
A general note: Quantitative high-throughput screening tests each substance at several concentrations.

The test system of one assay is CP266. In short, it runs like this: (§1)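 SYBR Green fluorescence (ex 485 nm, em 535 nm) reports parasite DNA after 72 h compound exposure of infected red cells at 0.3% parasitemia, 2.5% hematocrit; signal normalized to 0.29 uM artemisinin and vehicle wells.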
The test system of another assay is CP268. The procedure, abridged:
as §1

Another assay deals with CP269. In short, it runs like this: as §1
In the next assay the test system is CP286. In short, it runs like this:
as §1

A further assay has as its system CP291. The procedure, abridged:
as §1

Another assay concerns CP297. The procedure, abridged: as §1
Another assay deals with CP305. The procedure, abridged:
as §1

The next assay concerns CP315. In short, it runs like this:
as §1

In another assay the test system is CP325. In short, it runs like this: as §1
The next assay relates to CP329. The procedure, abridged:
as §1
Potency is read from the fitted curve at half-maximal effect.

On to `CCCCCCCCCCCCCC[N+](C)(C)Cc1ccccc1`, for which the Potency in the assay with CP266 was 10.7 µM (active); with CP268, 6.75 µM (active); in the assay on CP269 it was 4.78 µM (active); in the assay on CP286, 3.16 µM (active); in the assay with CP291 it was 4.78 µM (active); in the assay on CP297, 5.36 µM (active). The Potency in the assay on CP305 is 5.36 µM (active); with CP315, 10.7 µM (active); in the assay on CP325, 5.36 µM (active); with CP329, 4.78 µM (active).
For the compound `C[N+]1(CC2COC(c3ccccc3)(C3CCCCC3)O2)CCCCC1` (centres undefined), the Potency is 8.49 µM (active) in the assay with CP266; 7.57 µM (active) in the assay with CP268; 4.78 µM (active) in the assay on CP269; 5.01 µM (active) in the assay on CP286; 4.78 µM (active) with CP291; 6.01 µM (active) in the assay with CP297. The figures for the Potency in the assay on CP305, with CP315 and in the assay with CP325 were 4.78 µM (active), 6.01 µM (active) and 6.75 µM (active), respectively.
In the case of `O=C(Nc1ccc([N+](=O)[O-])cc1)Nc1ccc([N+](=O)[O-])cc1`, the Potency entry with CP266, in the assay on CP268, in the assay with CP269, with CP291, in the assay with CP297 and with CP305 was “inactive” each time. Also, the Potency entry in the assay with CP315, in the assay on CP325 and in the assay on CP329 was “inactive” throughout. For the same compound, in the assay on CP286, the Potency is 3.16 µM (active).
Take `CC(=O)NO`: the Potency entry in the assay on CP266, in the assay with CP268, in the assay on CP269, in the assay with CP286, in the assay on CP291 and in the assay on CP297 was “inactive” each time. The Potency entry with CP305, in the assay on CP315, in the assay on CP325 and in the assay on CP329 was “inactive” in each case.
With `CCc1oc2ccccc2c1C(=O)c1cc(Br)c(O)c(Br)c1`, the Potency entry with CP266, in the assay on CP268, in the assay on CP269, in the assay on CP286, in the assay on CP291 and in the assay with CP297 was “inactive” in each case. Also, the Potency result in the assay with CP305, in the assay with CP315, with CP325 and in the assay on CP329 was “inactive” in each case.
Turning to `CCN(CC)CCNc1ccc(CO)c2sc3ccccc3c(=O)c12`, the Potency in the assay with CP266 was 5.36 µM (active); with CP268, 3.38 µM (active); in the assay with CP269, 1.9 µM (active); with CP286, 2 µM (active); with CP291, 4.78 µM (active); in the assay on CP297 it was 1.69 µM (active). Besides, the Potency was 3.79 µM (active) with CP305, 6.01 µM (active) in the assay on CP315, 4.78 µM (active) with CP325 and 4.78 µM (active) in the assay on CP329.
As to `O=c1[nH]c(=O)n([C@H]2C[C@H](O)[C@@H](CO)O2)cc1F`, the Potency entry in the assay on CP266, with CP268, in the assay with CP269, with CP286, in the assay with CP291 and in the assay with CP297 was “inactive” in each case. Besides, the Potency entry in the assay on CP305, in the assay on CP315, in the assay on CP325 and in the assay with CP329 was “inactive” throughout.
For the compound `NCCNC(=O)c1ccc(Cl)cn1`, the Potency result in the assay with CP266, in the assay on CP268, in the assay on CP269, in the assay on CP286, in the assay on CP291 and in the assay on CP297 was “inactive” throughout. The Potency entry in the assay on CP305, in the assay with CP315, with CP325 and in the assay on CP329 was “inactive” throughout.
`CC1=C(C(=O)O)N2C(=O)[C@@H](NC(=O)[C@H](N)c3ccccc3)[C@H]2SC1`: the Potency entry with CP266, in the assay with CP268, in the assay with CP269, in the assay with CP286, in the assay on CP291 and with CP297 was “inactive” in each case. Besides, the Potency entry with CP305, in the assay with CP315, in the assay with CP325 and in the assay on CP329 was “inactive” each time.
With `C=CCN1CCc2nc(N)sc2CC1`, the Potency entry with CP266, in the assay on CP268, in the assay with CP269, in the assay with CP286, with CP291 and with CP297 was “inactive” in each case. The Potency entry in the assay on CP305, in the assay with CP315, in the assay with CP325 and with CP329 was “inactive” each time.
With `CCOC(=O)c1c(N)sc2c1CCN(Cc1ccccc1)C2`, the Potency with CP266 is 12 µM (active); in the assay on CP268, 7.57 µM (active); in the assay with CP269 it was 6.01 µM (active); with CP286, 5.62 µM (active); with CP291, 8.49 µM (active); in the assay on CP297, 7.57 µM (active). The Potency with CP305 is 6.01 µM (active); in the assay on CP315, 6.75 µM (active); in the assay with CP325, 4.78 µM (active); in the assay with CP329, 4.78 µM (active).
With `CCOc1ccc(NC(C)=O)cc1`, the Potency result with CP266, in the assay with CP268, in the assay with CP269, in the assay with CP286, with CP291 and with CP297 was “inactive” throughout. The Potency entry in the assay on CP305, in the assay on CP315, in the assay with CP325 and with CP329 was “inactive” each time.
On to `COc1cc(NS(=O)(=O)c2ccc(N)cc2)ncn1`, for which the Potency result in the assay with CP266, in the assay on CP268, in the assay on CP269, in the assay on CP286, in the assay with CP291 and in the assay with CP297 was “inactive” throughout. Also, the Potency entry with CP305, with CP315, with CP325 and with CP329 was “inactive” throughout.
As for `CCNC(=O)NCc1cccc(Cl)c1`, the Potency entry in the assay with CP266, with CP268, with CP269, with CP286, with CP291 and in the assay with CP297 was “inactive” throughout. In addition, the Potency entry in the assay with CP305, in the assay with CP315, with CP325 and in the assay on CP329 was “inactive” throughout.
With `C[C@@H](O)[C@H]1C(=O)N2C(C(=O)O)=C(S[C@@H]3CN[C@H](CNS(N)(=O)=O)C3)[C@H](C)[C@H]12`, the Potency result with CP266, with CP268, with CP269, in the assay on CP286, with CP291 and with CP297 was “inactive” throughout. The Potency result in the assay on CP305, with CP315, in the assay on CP325 and in the assay on CP329 was “inactive” each time.
In the case of `CC(C)CCCC(C)N` (centres undefined), the Potency result with CP266, in the assay with CP268, in the assay on CP269, with CP286, in the assay on CP291 and in the assay on CP297 was “inactive” each time. Also, the Potency result in the assay on CP305, in the assay with CP315, in the assay on CP325 and in the assay on CP329 was “inactive” throughout.
Consider `Nc1ccc(S(=O)(=O)Nc2cnc3ccccc3n2)cc1`, for which the Potency entry in the assay with CP266, in the assay on CP268, in the assay on CP269, in the assay on CP286, in the assay on CP291 and with CP297 was “inactive” in each case. For the same compound, the Potency result in the assay on CP305, with CP315, with CP325 and in the assay on CP329 was “inactive” each time.
As for `CCCCCCCCCCCCSCCOCCO`, the Potency result in the assay with CP266, in the assay with CP268, in the assay on CP269, in the assay with CP286, in the assay on CP291 and in the assay on CP297 was “inactive” throughout. The Potency entry with CP305, in the assay with CP315, in the assay with CP325 and with CP329 was “inactive” in each case.
With `CC(C)=CCOc1ccc(/C=C/C(=O)c2ccc(OCC=C(C)C)cc2OCC(=O)O)cc1`, the Potency result with CP266, in the assay on CP268, in the assay with CP269, with CP286, with CP291 and with CP297 was “inactive” in each case. The Potency entry with CP305, with CP315, in the assay on CP325 and in the assay with CP329 was “inactive” each time.
With `CCCCN=C(N)N=C(N)N`, the Potency entry in the assay on CP266, in the assay on CP268, in the assay with CP269, in the assay on CP286, in the assay on CP291 and in the assay on CP297 was “inactive” each time. For the same compound, the Potency result with CP305, with CP315, in the assay on CP325 and in the assay on CP329 was “inactive” throughout.
